Consider 16 molecules from PubChem BioAssay AID2113 (National Center for Advancing Translational Sciences (NCATS), 2009).

Inconclusive results are not listed. Entries that show only a call come without a potency. Activity calls are given as the source filed them. Calls follow the shape of the dose curve; as a rule, active = well fitted curve in either direction with a large enough effect; inconclusive = small, poorly fitted or top-dose-only effect; inactive = no such curve, though single readings can be large or run the other way.
Potency is read from the fitted curve at half-maximal effect.

The test deals with Lysosomal alpha-glucosidase (Homo sapiens) (UniProt P10253). Briefly: Confirmation of Inhibitors and Activators of Human alpha-Glucosidase From Spleen Homogenate.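 As to potency: fluorescence of 4-methylumbelliferone released from a fluorogenic glucopyranoside substrate at pH 5.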 The settings on record: alpha-glucosidase enzyme activity; series mostly up to 60.5 µM. The gist of the method:
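Compounds titrated against spleen-homogenate alpha-glucosidase, pH 5.0, 1 mM 4-MU-glucoside substrate, 37 C for 40 min. Fluorescence after pH 10 stop, normalised to no-enzyme and enzyme controls; Hill-equation AC50.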
Regarding `O=C(CSc1ncc(C(F)(F)F)cc1Cl)N1CCN(S(=O)(=O)c2ccccc2)CC1`, the Potency entry was “inactive”.

For the molecule `Cc1cccc(-n2c(N)cc(=O)[nH]c2=S)c1C`, the Potency entry was “inactive”.

Consider `N#C/C(=C\c1c(N2CCCCC2)nc2ccccn2c1=O)C(=O)NC1CCS(=O)(=O)C1` (stereo unspecified), for which the Potency is 14.1 µM (active).

With `Cc1ccc(N2CCN(S(=O)(=O)c3ccc4c(c3)CC(=O)N4)CC2)cc1`, the Potency entry was “inactive”.

On to `CCCN1CNc2c(c(=O)[nH]c(=S)n2CCc2c(OC)cccc2OC)C1`, for which the Potency result was “inactive”.

On to `CCCN1CNc2c(c(=O)[nH]c(=S)n2CCc2cc(OC)ccc2OC)C1`, for which the Potency was 20 µM (active).

As to `CSc1ccccc1NC(=O)CN(C)CC(=O)NCc1ccccc1`, the Potency result is “inactive”.

For the molecule `COc1ccc(CCn2c(=S)[nH]c(=O)c3[nH]cnc32)cc1OC`, the Potency entry is “inactive”.

Consider `CCN(CC)S(=O)(=O)c1ccc2c(c1)C(=NNc1ccccc1)c1cc(S(=O)(=O)N(CC)CC)ccc1-2`, for which the Potency result was “inactive”.

For `CC(N=C(NC#N)Nc1ccncc1)C(C)(C)C` (stereo unspecified), the Potency result is “inactive”.

Consider `CC(=O)N1CCN(c2ccc(NS(=O)(=O)c3ccc4c(c3)CC(=O)N4)cc2)CC1`, for which the Potency result was “inactive”.

On to `COc1cccc(CCn2c(N)cc(=O)[nH]c2=S)c1OC`, for which the Potency entry was “inactive”.

Take `CC(=O)c1ccc(N2CCN(S(=O)(=O)c3ccc4[nH]c(=O)oc4c3)CC2)cc1`: the Potency result is “inactive”.

Turning to `COc1ccc(C(=O)N2CCN(c3ccc([N+](=O)[O-])c(NCCc4ccc(OC)c(OC)c4)c3)CC2)cc1`, the Potency result is “inactive”.

For the molecule `Cn1cnc2c(NCc3ccccc3)nc(NCCO)nc21`, the Potency entry was “inactive”.

As to `COc1ccc(CCn2c3c(c(=O)[nH]c2=S)CN(C)CN3)cc1OC`, the Potency is 31.6 µM (active).
